# Bioassay records (PubChem BioAssay)
# Rows were chosen to be rich in hits. Some 7.9% of all compounds tested hit in one or more screens of this group.
# HT1080-NT tox = kills 2HG-producing HT-1080-NT fibrosarcoma cells; HT-1080-NT fibrosarcoma viability, CellTiter-Glo ATP luminescence, 48 h; Potency, µM (highest dose often 46.1 µM), for the others: at the top dose activity, negative = less viability, hits mostly cytotoxic; 1.6% of 360,000 active; AID 686970;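 note: NT is the 2HG producing partner of a matched IDH1 knockdown line; 0% = DMSO-treated cells and -100% = media-only wells without cells; nearly all actives have a fitted effect of over 55% in size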
#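 750 cells/well, RPMI + 5% FBS; 2 h settle, compound pin-transfer, 48 h at 37 degrees C. CellTiter-Glo 10 min RT, luminescence. Normalized to DMSO and media-only wells.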
# SW480 rerep = DNA re-replication induction in SW480 cells; SW480 DNA re-replication, Hoechst DNA content imaging, 48 h; Potency, µM (series often up to 46.1 µM), inactives show at the highest dose re-replication activation, hits mostly activators; 1.8% of 340,000 active; AID 624297; note: % of control where 0% means no effect; nearly all actives have a fitted effect of over 55% in size
#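 Quantitative HTS format with DMSO vehicle controls; 48 hr drug incubation at 37 C, then 40 min Hoechst staining and scanning imager measurement at 405 nm excitation.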
# KB-3-1 tox = KB-3-1 parental cell cytotoxicity; AID 1347075; KB-3-1 viability, CellTiter-Glo ATP luminescence, 72 h; Potency, µM (highest dose often 46.1 µM), hits mostly cytotoxic; 1.4% of 400,000 active; note: % is set by controls: 0 for no effect and ±100 for the full control effect; nearly all actives have a fitted effect of over 60% in size
#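 Viability of parental KB-3-1 cells, measured by CellTiter-Glo luminescence, followed a 72 h incubation at 37 °C with pinned compounds in phenol-red-free DMEM containing 10% FBS.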
# MCF10A rereplic = DNA re-replication induction in MCF 10a cells. MCF 10A DNA re-replication, Hoechst nuclear intensity, 48 h. Potency, µM (series often up to 46.1 µM), inactives show at the top dose activity, positive = re-replication, hits mostly activators. 2.9% of 350,000 active; note: % of control where 0% means no effect; nearly all actives have a fitted effect of over 50% in size
# KB-V1 cytotox = kills drug-selected multidrug resistant KB-V1 cells; KB-V1 MDR cells viability, CellTiter-Glo, 72 h; Potency, µM (top dose mostly 46.1 µM), most hits filed as cytotoxic; AID 1347076; 3.4% of 400,000 active; note: % is set by controls: 0 for no effect and ±100 for the full control effect; nearly all actives have a fitted effect of over 60% in size
#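 KB-V1, DMEM (no phenol red) + 10% FBS; cpd pin-transferred, titration series; 72 h, 37 degrees C; CellTiter-Glo, luminescence. Data normalized, curve-fit.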
# HT1080 IDH1KD tx = HT-1080 IDH1 knockdown cell toxicity (counter line) | AID 686971 | 2% of 360,000 active | HT-1080 IDH1 knockdown viability, ATP luminescence, 48 h | Potency, µM (highest dose often 46.1 µM), without a hit: at the highest dose activity, negative = toxicity, usual class: cytotoxic;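 note: 0% = DMSO wells and -100% = cell-free medium wells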
#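 Knockdown cells (IDH1KD HT-1080) received compounds 2 h after plating at 750 cells/well and were kept 48 h at 37 °C in 5% FBS RPMI. A CellTiter-Glo luminescence read gave % activity for curve fitting.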
# An asterisk follows results filed as active; i = inactive; ? = inconclusive; . = no result given; [ ] = remark or other dose. Calls come from the whole dose curve; as a rule, active = well fitted curve in the direction sought with a large enough effect; inconclusive = small, poorly fitted or top-dose-only effect, or another doubt; inactive = no such curve, though single readings can be large; an effect the other way counts as inactive or inconclusive. Potency is the fitted concentration of half-maximal effect.
SMILES,HT1080-NT tox,SW480 rerep,KB-3-1 tox,MCF10A rereplic,KB-V1 cytotox,HT1080 IDH1KD tx
COc1ccc(-c2c(C#Cc3ccsc3)c3cc(-c4ccc(C(N)=O)cc4)ccc3n2C)cc1,12%,-1%,i,?,i,-10%
COc1cccc(NC(=O)CSc2nc3ccccc3cc2Cc2ccccc2)c1,9%,0%,i,0%,i,4%
Cc1onc(-c2ccccc2Cl)c1C(=O)N1CCN(c2cccc(Cl)c2)CC1,2.6µM*,7.3µM*,2.3µM*,?,1.3µM*,2.1µM*
Cc1ccc2c(c1)CC1(CN2C)C(=O)OC2(CCCCC2)OC1=O,10%,-5%,i,0%,i,14%
COc1ccc(/C=C(/NC(=O)c2ccccc2)C(=O)N2CCCC2)cc1,-3%,-8%,?,1%,i,0%
Cc1ccccc1NC(=S)NCc1ccc2[nH]c3c(c2c1)CCCC3,-16%,?,i,6.5µM*,i,-5%
O=C(Nc1ccc(OC(=O)c2ccco2)cc1)c1ccco1,12%,24%,i,-185%[0.0737 µM],i,8%
CCOC(=S)SCc1cn2ccc(C)cc2n1,9%,4%,i,16µM*,i,10%
COC(=O)C1C(O)=C(C(C)=Nc2cccc3ccccc23)C(=O)CC1(C)C (centres undefined),-5%,5.8µM*,i,12%,i,-9%
CC(C)OCCCNC(=O)CN1C(=O)c2ccccc2Sc2ncccc21,.,.,i,.,i,.
CCOC(=O)c1sc2nc(C3CC3)cc(-c3ccc(OC)cc3)c2c1N,15%,6.5µM*,i,3.7µM*,i,6%
Cc1cccc(N(C(=O)C(F)(F)F)C(C(=O)NC2CCCCC2)c2cccs2)c1 (centres undefined),-1%,?,i,?,i,-19%
O=C(/C=C/c1ccc(F)cc1)Nc1cc(S(=O)(=O)N2CCOCC2)ccc1N1CCCC1,17%,?,i,-3%,i,0%
COc1ccc(NC(=O)CCCCCN2C(=O)CCC2=O)cc1Cl,11%,-2%,i,7%,?,1%
CCOc1ccccc1-n1c(SCC(=O)Nc2ccc(CC)cc2)nc2n[nH]c(C)c2c1=N,-9%,-2%,18µM*,8.2µM*,?,?
CCOC(=O)CC1C(=O)NCCN1C(=S)NC(=O)c1ccc(C)c(Br)c1 (centres undefined),1%,.,i,.,i,6%
CCN1CSC(=S)N(Cc2ccccc2)C1,-9%,18µM*,?,?,i,1%
CCOc1ccccc1C1NC(=O)c2ccccc2O1 (centres undefined),12%,-11%[9.22 µM],i,-4%,i,13%
Cc1c(C(=O)N2CCN(S(=O)(=O)c3cc(F)ccc3F)CC2)oc2ccccc12,-3%,-8%,?,23%,i,-4%
CCN(CC)S(=O)(=O)c1ccc(NC(=O)CSc2nnc3c(n2)[nH]c2ccccc23)cc1,13µM*,.,.,.,.,22µM*
Cc1ccc2[nH]c(=O)c(CN(Cc3cccs3)C(=S)NCc3ccco3)cc2c1,-1%,9%,i,13%,18µM*,-17%
O=C(O)c1ccc(NC2=C(n3nnc4ccccc43)C(=O)c3ccccc3C2=O)cc1,-4%,0%,i,?,i,-5%
CNC1=CN(O)C(c2ccccc2)=c2cc(Cl)ccc2=N1,.,-2%,.,16%,.,.
CCOC(=O)N1CCC(n2c(SCC(=O)NCc3ccccc3)nc3ccccc3c2=O)CC1,5%,4%,i,0%,i,0%
CCNc1ccc(S(=O)(=O)C(F)(F)F)cc1NC(=O)C12CCC(CC1)C2,0%,9%,i,9%,i,?
SMILES,HT1080-NT tox,SW480 rerep,KB-3-1 tox,MCF10A rereplic,KB-V1 cytotox,HT1080 IDH1KD tx
CCOC(=O)c1c(NC(=O)c2cc3n(n2)C(C(F)(F)F)CC(c2ccccc2)N3)sc(C)c1C (centres undefined),0%,16µM*,i,22%,i,-2%
CC[C@]12c3[nH]c4cc(-c5ccco5)ccc4c3CCN1C(=O)[C@@H](CC(=O)NCc1cccc(C(F)(F)F)c1)C[C@@H]2C(=O)N1CCN(C(=O)C2CC2)CC1,-26%,-3%[9.22 µM],?,2%,i,?
Cc1ccc(NS(=O)(=O)c2c(C)nc3sc(C)c(C)n3c2=O)cc1F,.,.,i,.,i,.
CC(C)(C)S(=O)N1Cc2cc(C(=O)NCC(F)(F)F)nc(-c3cccc(-c4cccc(F)c4)c3)c2[C@@H]1CCO (some centres undefined),?,.,?,.,?,21µM*
COc1ccc(C(=O)CSc2nnc(CNc3ccc(C)cc3C)n2Cc2ccco2)cc1,-6%,0%,?,26%,3.7µM*,-17%
Cc1ccsc1C(=O)N/N=C/c1ccc2c(c1)OCO2,?,-20%,?,22%,18µM*,?
O=C(CSc1nc(NS(=O)(=O)c2ccccc2)cc(=O)[nH]1)Nc1ccc(Cl)cc1,1%,-23%,?,0%,i,-5%
C=CC[C@@H](CC(=O)N[C@@H](CO)Cc1ccccc1)C(=O)NC[C@H](OC(=O)[C@@H](CC=C)Cc1ccc(F)cc1)c1ccccc1,?,2%,?,?,i,23µM*
CCOC(=O)N1CCN(S(=O)(=O)c2ccc(C(=O)NNc3nc4ccc(Cl)cc4s3)cc2)CC1,?,?,?,?,i,?
N=C(N)SCc1cn(-c2ccccc2)nc1-c1ccc(Br)cc1,5.2µM*,18%,?,?,18µM*,5.2µM*
CCN(CC)CCCNC(=O)c1cc2c(-c3cccc(OC)c3)nn(C)c2s1,?,?,i,?,i,?
COc1ccc(-n2ncc3c(NCc4ccco4)ncnc32)cc1,-6%,-4%,i,5%,21µM*,7%
CCOC(=O)N1CCC(n2c(SCC(=O)NCc3ccco3)nc3ccsc3c2=O)CC1,8%,-1%,?,21%,2.1µM*,-3%
COC(=O)c1cc2c(ccn2-c2ccc(F)cc2)n1Cc1cccc(OC)c1,-11%,?,i,?,13µM*,?
Cc1c(C(=O)N2CCN(S(C)(=O)=O)CC2)oc2ccccc12,6%,-1%,i,0%,i,19%
Cc1cc(NC(c2cccnc2)c2ccc3cccnc3c2O)no1 (centres undefined),?,1.5µM*,?,10µM*,?,?
Cc1ccc(NC(=S)N2CCSC2c2cccs2)cc1 (centres undefined),-1%,?,i,1%,i,14%
